One assay has as its target T1, Proteasome subunit beta (Trypanosoma cruzi) (UniProt O96673).
T1 sequence (whole entry): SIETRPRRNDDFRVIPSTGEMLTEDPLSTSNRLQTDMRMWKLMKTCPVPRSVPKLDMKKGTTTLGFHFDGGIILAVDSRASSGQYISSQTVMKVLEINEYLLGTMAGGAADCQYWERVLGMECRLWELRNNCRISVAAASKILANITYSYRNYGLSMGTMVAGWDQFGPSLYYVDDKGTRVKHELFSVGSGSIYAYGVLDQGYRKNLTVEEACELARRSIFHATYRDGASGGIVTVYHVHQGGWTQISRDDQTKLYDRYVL
The assay can be described thus: Trypanosoma cruzi proteasome chymotrypsin-like activity (TcProtChymo) assay. The assay is classed as functional. Details: scale not given: in the data most compounds retested in dose-response had high values. To be noted: 9.37 µM.
In the case of `CN(C)C(=O)N1CCOCC2(CCN(c3ccccn3)C2)C1` (stereo not drawn), the Percent Effect amounted to 9.19%.
On the same count and under the same terms, then `CCN(CC)Cc1ccc(C(=O)N2CCCCC2Cn2cccn2)o1` (stereo not drawn), with 3.23%; and `O=C(c1ccc(F)c(F)c1)N1CCCSCC1CN1CCCC1` (stereo not drawn), with 8.7%; and `Cn1cc(N2CC3(CCN(CC4CCOCC4)CC3)OCC2=O)cn1`, with 19.8%.
On the same count and under the same terms, then `Cc1cn2nc(N3CCCC3CC(C)(C)C)sc2n1` (stereo not drawn), with 11%.
Still for that read-out and setting: in the case of `CCSc1cc(C(=O)NCCC(=O)Nc2ccccn2)ccn1` it was 8.16%; in that of `CC(C)Cc1noc(CN2CCN(CCO)CC2)n1`, 12%.
`CCOc1cc(F)ccc1NS(=O)(=O)c1cc(C)c(C(=O)O)s1`: the Percent Effect stood at 8.15%.
On the same count and under the same terms, in the case of `O=C(CC1CC1)NCc1cn2c(n1)CN(CC1CC1)CC2` it was 10.7%.
Same read-out and setting: in the case of `COc1cccc2c1OCC(NC(=O)NCc1cccs1)C2` (stereo not drawn) it was 9.11%; in that of `Cc1nc(-c2ccsc2)ccc1C(=O)NCCC(=O)N1CCCC1`, 3.34%.
Same read-out and setting: then `COc1ccc(-c2nc(CN3CC(n4cc(C)cn4)C3)no2)cc1`, with 12%; and `Cn1nc(CNC(=O)C2CC2)cc1C1CC1`, with 4%; and `CCCc1n[nH]c(C2CN(Cc3nnc(C4CC4)o3)CCO2)n1` (stereo not drawn), with -0.409%.
On to `CC(=O)N1CCCN(C(=O)c2cnc3n[nH]c(C)c3c2)CC1`, for which the Percent Effect is 2.45%.
On the same count and under the same terms, in the case of `COc1ccc(C2(CNC(C)c3nnc(C)o3)CCCCC2)cc1` (stereo not drawn) it was 6.03%; in that of `CCN(CC)Cc1cn2c(n1)CN(C(=O)c1cnccn1)CC2`, 19.9%; in that of `OCCOc1nc(-c2ccccc2Cl)no1`, 20.4%.
Consider `CCN(C)c1ncnc2c1CCN(C(=O)N1CCCC1)CC2`, for which the Percent Effect came out at 17.6%.
As for `NCC1CN(c2nc(-c3ccccc3)nc3c2CCNCC3)CCO1` (stereo not drawn), the Percent Effect is -1.11%.
On the same count and under the same terms, then `Cc1cnc(N2CCn3cc(CNC(=O)CC4CC4)nc3C2)nc1`, with -6.78%; and `Cc1cnn(C2CCCN(C(=O)CCc3nccs3)C2)c1` (stereo not drawn), with 17.3%; and `CC(C)NC(=O)N1CCC(n2ccc(C(F)(F)F)n2)CC1`, with 5.32%.
Take `CC(=O)N1CCCN(C(=O)c2csc(-c3ccc(C)cc3C)n2)CC1`: the Percent Effect amounted to 5.39%.
The same measure, in the same setting: in the case of `O=C1NCC2(CCCN(CCc3ccccc3)C2)Oc2ccccc21` (stereo not drawn) it was 6.86%; in that of `Cc1ccc(-c2cc(CNC(=O)N3CCC(CO)CC3)on2)cc1`, 14.9%.
On the same count and under the same terms, then `CC(C)N1CCC(NCc2cccnc2N(C)Cc2ccccc2)CC1`, with 4.01%; and `COCC1CN(C(=O)CNC(C)=O)Cc2ncnn2C1` (stereo not drawn), with 4.99%; and `CN1CCOC(CNCc2cccc(OCc3ccccn3)c2)C1` (stereo not drawn), with -4.18%.
Still for that read-out and setting: in the case of `C=Cn1ncc(CN2C[C@@H]3CCCN3C[C@@H]2Cc2ccccc2)c1C` it was 11.2%; in that of `O=C(CCNS(=O)(=O)c1ccc2c(c1)CCCC2)NCc1ccoc1`, 8.37%; in that of `CN(CCc1ccccc1)C1CCCN(Cc2nccn2C)C1` (stereo not drawn), 9.48%.
`CC(=O)N1CCOCC2(CN(Cc3ccc(C)o3)CCO2)C1` (stereo not drawn): the Percent Effect stood at 1.67%.
Same read-out and setting: then `O=c1cc(Cn2ccnc2)nc2n1CCCN(Cc1ccsc1)C2`, with 13.3%; and `O=C(Cc1ccccc1F)N1C[C@@H]2COC[C@]2(COc2cccnc2)C1`, with 17.5%; and `c1ccc(-c2cc(CN3CCC(c4ccn[nH]4)CC3)on2)cc1`, with 17.2%.
The same measure, in the same setting: in the case of `CCc1nnc2n1CCN(Cc1csc(-c3ccsc3)n1)C2` it was 13.5%; in that of `Cc1cc(NC(=O)Cn2cc(C#N)c(=O)c3cc(Br)ccc32)no1`, 13.8%.
For `COCc1nc2cc(NCc3ccc(C)o3)ccc2o1`, the Percent Effect is 14.3%.

The species named for the next assay is Homo sapiens. The assay can be described thus: To identify inhibition of the IFN signalling (Jak-Stat) pathway via expression of an eGFP reporter gene under the control of an IFN-stimulated response element (ISRE) containing MxA promoter. To be noted: 30 µM. The assay is classed as functional. Also on record: scale not given: direction of the effect not stated beside the values. Background: In a reporter assay the amount or activity of a reporter protein is the signal.
In the case of `CN(C)C(=O)N1CCOCC2(CCN(c3ccccn3)C2)C1` (stereo not drawn), the Percent Effect is -4.16%.
For the compound `CCN(CC)Cc1ccc(C(=O)N2CCCCC2Cn2cccn2)o1` (stereo not drawn), the Percent Effect was 2.84%.
The same measure, in the same setting: then `O=C(c1ccc(F)c(F)c1)N1CCCSCC1CN1CCCC1` (stereo not drawn), with -1.06%.
The same measure, in the same setting: then `Cn1cc(N2CC3(CCN(CC4CCOCC4)CC3)OCC2=O)cn1`, with 17.2%; and `Cc1cn2nc(N3CCCC3CC(C)(C)C)sc2n1` (stereo not drawn), with 15.4%; and `CCSc1cc(C(=O)NCCC(=O)Nc2ccccn2)ccn1`, with 15.8%.
Still for that read-out and setting: then `CC(C)Cc1noc(CN2CCN(CCO)CC2)n1`, with 11.2%; and `CCOc1cc(F)ccc1NS(=O)(=O)c1cc(C)c(C(=O)O)s1`, with -8.12%; and `O=C(CC1CC1)NCc1cn2c(n1)CN(CC1CC1)CC2`, with 3.1%.
With `COc1cccc2c1OCC(NC(=O)NCc1cccs1)C2` (stereo not drawn), the Percent Effect was 5.73%.
On to `Cc1nc(-c2ccsc2)ccc1C(=O)NCCC(=O)N1CCCC1`, for which the Percent Effect was -2.2%.
Same read-out and setting: then `COc1ccc(-c2nc(CN3CC(n4cc(C)cn4)C3)no2)cc1`, with 12.7%; and `Cn1nc(CNC(=O)C2CC2)cc1C1CC1`, with 6.02%; and `CCCc1n[nH]c(C2CN(Cc3nnc(C4CC4)o3)CCO2)n1` (stereo not drawn), with 3.77%.
Same read-out and setting: then `CC(=O)N1CCCN(C(=O)c2cnc3n[nH]c(C)c3c2)CC1`, with -3.15%; and `COc1ccc(C2(CNC(C)c3nnc(C)o3)CCCCC2)cc1` (stereo not drawn), with 5.78%.
On the same count and under the same terms, in the case of `CCN(CC)Cc1cn2c(n1)CN(C(=O)c1cnccn1)CC2` it was -5.71%; in that of `OCCOc1nc(-c2ccccc2Cl)no1`, 24.7%; in that of `CCN(C)c1ncnc2c1CCN(C(=O)N1CCCC1)CC2`, -9.36%.
Regarding `NCC1CN(c2nc(-c3ccccc3)nc3c2CCNCC3)CCO1` (stereo not drawn), the Percent Effect is 4.88%.
On the same count and under the same terms, in the case of `Cc1cnc(N2CCn3cc(CNC(=O)CC4CC4)nc3C2)nc1` it was 10.1%.
The same measure, in the same setting: in the case of `Cc1cnn(C2CCCN(C(=O)CCc3nccs3)C2)c1` (stereo not drawn) it was 16.1%; in that of `CC(C)NC(=O)N1CCC(n2ccc(C(F)(F)F)n2)CC1`, -13.8%.
`CC(=O)N1CCCN(C(=O)c2csc(-c3ccc(C)cc3C)n2)CC1`: the Percent Effect amounted to 30%.
Still for that read-out and setting: in the case of `O=C1NCC2(CCCN(CCc3ccccc3)C2)Oc2ccccc21` (stereo not drawn) it was 15.8%.
The same measure, in the same setting: in the case of `Cc1ccc(-c2cc(CNC(=O)N3CCC(CO)CC3)on2)cc1` it was 14%; in that of `CC(C)N1CCC(NCc2cccnc2N(C)Cc2ccccc2)CC1`, -2.28%.
The same measure, in the same setting: then `COCC1CN(C(=O)CNC(C)=O)Cc2ncnn2C1` (stereo not drawn), with -13.1%; and `CN1CCOC(CNCc2cccc(OCc3ccccn3)c2)C1` (stereo not drawn), with -5.19%.
`C=Cn1ncc(CN2C[C@@H]3CCCN3C[C@@H]2Cc2ccccc2)c1C`: the Percent Effect is 26.4%.
The same measure, in the same setting: in the case of `O=C(CCNS(=O)(=O)c1ccc2c(c1)CCCC2)NCc1ccoc1` it was 14.2%.
The same measure, in the same setting: then `CN(CCc1ccccc1)C1CCCN(Cc2nccn2C)C1` (stereo not drawn), with -25.8%; and `CC(=O)N1CCOCC2(CN(Cc3ccc(C)o3)CCO2)C1` (stereo not drawn), with 17.8%.
On the same count and under the same terms, then `O=c1cc(Cn2ccnc2)nc2n1CCCN(Cc1ccsc1)C2`, with -7.79%; and `O=C(Cc1ccccc1F)N1C[C@@H]2COC[C@]2(COc2cccnc2)C1`, with -1.09%; and `c1ccc(-c2cc(CN3CCC(c4ccn[nH]4)CC3)on2)cc1`, with 42.5%.
With `CCc1nnc2n1CCN(Cc1csc(-c3ccsc3)n1)C2`, the Percent Effect is -14.4%.
Still for that read-out and setting: then `Cc1cc(NC(=O)Cn2cc(C#N)c(=O)c3cc(Br)ccc32)no1`, with 19.5%.
For `COCc1nc2cc(NCc3ccc(C)o3)ccc2o1`, the Percent Effect is -1.74%.

The record behind these values is ChEMBL document CHEMBL3988442, “University of Dundee, Small-Polar-MMV Screening Library” (2021).
